# Screening results (PubChem)
# Rows were chosen to be rich in hits. Some 27% of all compounds tested hit in one or more screens of this group.
# CYP2C19 act: human CYP2C19 activators, primary screen, biochemical, luminescence. 96,000 tested, under 10 active. AID 1025, 2008. recombinant CYP2C19, luciferin-H EGE luminescence; hits give high values; 0 = fully inhibited enzyme, 1 = untreated enzyme. activation factor at 5 µM;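 active means activation factor of at least 2 at 5 µM in the primary screen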;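 further: 0 = wells with 2.5 mM tranylcypromine and 1 = vehicle-only wells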
# Target sequence (P33261 whole entry, looked up): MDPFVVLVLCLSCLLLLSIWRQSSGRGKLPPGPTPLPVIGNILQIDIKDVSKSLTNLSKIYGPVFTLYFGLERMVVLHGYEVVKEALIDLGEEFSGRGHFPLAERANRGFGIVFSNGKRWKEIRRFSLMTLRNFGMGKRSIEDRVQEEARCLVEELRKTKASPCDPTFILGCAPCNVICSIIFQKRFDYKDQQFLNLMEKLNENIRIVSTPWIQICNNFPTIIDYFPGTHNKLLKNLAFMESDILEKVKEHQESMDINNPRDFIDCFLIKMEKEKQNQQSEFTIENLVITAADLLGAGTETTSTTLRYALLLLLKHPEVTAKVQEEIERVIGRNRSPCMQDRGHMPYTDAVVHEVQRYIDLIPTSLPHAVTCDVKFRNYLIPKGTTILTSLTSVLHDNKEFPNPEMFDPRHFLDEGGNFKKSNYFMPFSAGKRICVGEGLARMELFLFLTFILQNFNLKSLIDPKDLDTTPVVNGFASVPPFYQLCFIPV
# CYP2C9 act: human CYP2C9 activators, primary screen, biochemical, luminescence; recombinant CYP2C9, luciferin-H conversion; hits give high values; factor 1 = untreated enzyme, 0 = blocked; Cytochrome P450 2C9 (Homo sapiens), P11712; 1.4% of 96,000 active; activation factor at 5 µM;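 active means activation factor of 2 or more for CYP2C9 at a 5 µM dose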;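 further: 0 = sulfaphenazole-blocked wells and 1 = vehicle-only wells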
# Pyk2 oligo antag: antagonists of Pyk2 self-association, primary screen, Q293 cells, FERM NanoBiT luminescence, HTS; Protein-tyrosine kinase 2-beta (Homo sapiens), Q14289; hits give low values; z-score (the deposit names both 25 µM and 10 µM); 0.83% of 99,000 active; AID 1347419, 2020;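 active means Z-score of -3 or lower, scaled per plate to the spread of control and sample wells; inactive means z-score above -3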;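 further: negative z-score means lost luminescence so less FERM oligomerization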
# Cav3 T inh: Cav3.2 calcium influx blockers – cell-based, Fluo-4 calcium fluorescence, FDSS, MLSMR library, primary screen; Voltage-dependent T-type calcium channel subunit alpha-1H (Homo sapiens), O95180; Cav3.2-expressing cells; hits give low values; B-score at 10 µM; 4% of 100,000 active; AID 449739, 2010;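 active means single-dose well whose peak fluorescence ratio is a statistical outlier from its plate by either plate-standardised score or position-corrected B-score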
# CYP2C19 inh: blockers of cytochrome P450 2C19 activity – biochemical, luminescence, ADME assay, primary screen; P33261; CYP2C19 Supersomes, luciferin-H EGE luminescence, 30 min; inhibition, % at 5 µM; 21% of 96,000 active; AID 778, 2007;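 active means CYP2C19 inhibition above a set limit at 5 µM in the primary screen, cut at about 50% in these data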;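 further: plate controls were negative control wells for no effect and 2.5 mM tranylcypromine positive control for full effect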
# CYP2C9 inh: blockers of cytochrome P450 2C9 activity – biochemical, luminescence, ADME assay, primary screen; 20% of 96,000 active; AID 777, 2007; CYP2C9 Supersomes, luciferin-H conversion; inhibition, % at 5 µM;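 active means blocking of liver enzyme CYP2C9 beyond about 50% at 5 µM, limit read from the data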
# * hit, by the source's call; . = no result given.
SMILES,CYP2C19 act,CYP2C9 act,Pyk2 oligo antag,Cav3 T inh,CYP2C19 inh,CYP2C9 inh
COc1cccc(OC)c1OCCCCCc1c(C)n[nH]c1C,0.1,0.7,-0.8,-1.86,85.6*,31.5
COCC(C)n1c(C)cc(C(=O)COC(=O)c2c(NC(C)=O)sc(C)c2C)c1C (configuration not stated),1,0.9,-0.21,0.509,1.8,13.1
CC(C)(C)c1cc(NC(=O)COC(=O)c2ccc3c(=O)n4c(nc3c2)CCC4)n(-c2ccccc2)n1,0.2,0.2,0.99,1.44,77.0*,82.0*
Cc1[nH]nc2c1C1(CCC3(CC1)OCCO3)C(C#N)=C(N)O2,0.9,0.9,-0.27,-0.093,8.7,10.4
Cc1ccc(NC(=O)CC2C(=O)NC3CCCCC3N2C(=O)c2ccc(F)cc2)cc1C (configuration not stated),0.9,0.4,-0.69,-0.757,7.8,63.7*
Clc1cccc(Nc2ncnc3ccc(Br)cc23)c1,0.5,0.7,-1.6,-2.57,47.1,29.5
COc1ccc(CNC(=O)CCCOc2cc(=O)n(C)c3ccccc23)cc1,0.1,0.2,1.64,1.69,91.7*,77.6*
CCOC(=O)c1ccc(NS(=O)(=O)c2cc(C)ccc2OC)cc1,1.1,0.4,-1.94,-2.36,-5.4,57.9*
Cn1c(C(=O)NCCCN2CCN(c3ccccc3F)CC2)cc2c(=O)n(C)c3ccccc3c21,0.3,0.5,.,0.344,65.6*,50.0*
COC(=O)c1ccc(C(=O)OC)c(NS(C)(=O)=O)c1,0.9,1,0.85,2.08,13.7,-0.6
COc1ccc(C)cc1NS(=O)(=O)c1cccc2nonc12,0.1,0.9,-0.11,.,91.6*,14.9
O=C(CSc1nnc(-c2ccccc2O)o1)Oc1ccc(OCc2ccccc2)cc1,0.5,1.1,-0.07,0.00934,48.6,-9.5
CC(C)CC(=O)N1CCN(c2ccc([N+](=O)[O-])c(NCc3ccccc3)c2)CC1,.,.,-2.74,-2.26,.,.
O=C(CCSc1nnc(-c2ccncc2)o1)Nc1ccc(F)cc1,0.1,0.4,0.82,0.216,85.1*,56.8*
Cc1ccccc1OC(=O)CCC(=O)OCCCC(F)(F)C(F)(F)F,0.5,0.6,0.82,-3.29,54.3*,41.0
COCCCn1c(SCc2ccccc2)nc2cc(OC)c(OC)cc2c1=N,0.5,0.4,-2.02,-0.149,53.8*,63.5*
O=[N+]([O-])c1ccc(N2CCN(S(=O)(=O)c3ccccc3)CC2)cc1NCc1cccnc1,0.9,0.6,-3.66*,0.931,9.8,36.1
Cc1sc2ncnc(N3CCCCC3)c2c1C,1,1.2,0.73,-1.87,-3.5,-20.6
O=C(NCc1ccco1)C1(c2ccccc2)CCCC1,0.4,0.6,1.46,-0.15,57.0*,35.4
COc1ccc(C(CC(=O)O)NC(=O)c2cccs2)cc1 (configuration not stated),1,1,-0.12,0.0734,3.6,0.1
Cc1cc(NC(=O)c2sccc2C)n(-c2cccc(Cl)c2)n1,0,0.5,-0.93,-0.798,96.1*,51.5*
Cc1cccc(NS(=O)(=O)c2cccs2)c1,0.1,0.8,0.91,-0.572,93.4*,20.2
CCN(CC)CC(C)OC(=O)COc1ccc(OC)cc1 (configuration not stated),.,.,0.35,-0.135,.,.
O=C(CCc1ccccc1)Nc1ccc(F)cc1F,0.4,1,0.13,-0.076,59.9*,4.8
CCCCn1cc(C(=O)c2cc(Br)ccc2O)cc(C#N)c1=O,0.2,0.4,-1.25,.,77.9*,59.4*
SMILES,CYP2C19 act,CYP2C9 act,Pyk2 oligo antag,Cav3 T inh,CYP2C19 inh,CYP2C9 inh
CCOC(=O)c1c(N2C(=O)C3C4C=CC(O4)C3C2=O)sc2c1CCCC2 (configuration not stated),0.8,0.9,-0.28,.,18.2,14.4
O=S(=O)(NCc1ccco1)c1ccc(S(=O)(=O)N2CCCCC2)cc1,.,.,-0.07,-1.14,.,.
O=C(COC(=O)c1ccc(S(=O)(=O)N2CCCC2)cc1)NCc1ccc(Cl)cc1,0.6,0.5,-0.16,-2.64,45.0,54.0*
CCN(c1cccc(C(F)(F)F)c1)S(=O)(=O)c1ccc2c(c1)CCN2C(=O)C1CC1,0.5,0.7,-2.71,-4.7*,48.8,30.9
c1ccc2c(c1)OCC(c1nnc3sc(-c4ccc5c(c4)OCO5)nn13)O2 (configuration not stated),0.3,0.2,-0.42,-3.44,65.3*,83.7*
CC(C)(C)CC(=O)N1CCC(c2nc3c(nnn3Cc3c(F)cccc3Cl)c(=O)[nH]2)CC1,0.5,0.2,-0.93,2.21,52.4*,82.2*
COc1cc(OC)cc(-c2cc(N)n(S(=O)(=O)Cc3ccccc3)n2)c1,0.6,0.1,.,-0.0589,43.3,87.3*
C=CCNC(=O)c1ccc2c(c1)S(=O)(=O)c1ccccc1C2=O,.,.,.,0.107,.,.
CC(=O)NC(Cc1c[nH]c2ccccc12)C(=O)OCC(=O)Nc1cc(C)on1 (configuration not stated),0.1,0.2,-0.29,0.563,87.2*,84.1*
COc1ccccc1OCC(=O)Nc1ccc(S(=O)(=O)N2CCCCCC2)cc1,0.1,0.2,-0.2,-3.03,86.5*,79.6*
CCOC(=O)C1CCN(C(=O)Nc2ccc3nc(-c4ccco4)c(-c4ccco4)nc3c2)CC1,0.3,0.2,-1.2,-2.79,71.0*,75.3*
O=C(Oc1ccc(-c2nnco2)cc1)N1CCOCC1,.,.,0.21,0.000525,.,.
O=C(O)C1CC=CCC1C(=O)Nc1ccc(S(=O)(=O)N2CCCc3ccccc32)cc1 (configuration not stated),1.1,0.4,-1.35,-1.04,-8.3,63.0*
Cc1ccc(C(=O)NCc2ccc(Cl)cc2)o1,0.5,1.1,2.4,0.119,52.7*,-8.8
Nc1nc(N2CCN(C/C=C/c3ccccc3)CC2)nc2ccccc12,0.5,0.3,0.05,0.757,51.3*,70.3*
COc1ccc(C2CC(C(F)(F)F)n3nc(C(=O)O)c(Cl)c3N2)cc1OC (configuration not stated),1.1,1,0.56,0.151,-8.7,2.2
N#CCCN(C(=O)CSc1nc(-c2ccccc2)cn1N)c1ccc(F)cc1,1,0.9,-1.78,1.25,-2.7,14.2
CC(NC(=O)Nc1cccnc1)(C(F)(F)F)C(F)(F)F,1.2,1.1,0.31,-0.856,-15.5,-12.9
CCOc1ccc(CN(C(=O)c2oc3cc(C)ccc3c2C)C2CCS(=O)(=O)C2)cc1 (configuration not stated),0.3,0.1,-0.68,-1.58,73.3*,87.0*
C=CCn1c(SCC(=O)Nc2cccc3ccccc23)nnc1-c1cnccn1,0.4,0.6,-0.84,0.264,55.4*,43.1
CC(C)C[C@H](NC(=O)c1nc[nH]c1C(=O)N1CCN(c2ccccc2)CC1)C(=O)OCc1ccccc1,.,.,.,-0.93,.,.
O=C(OCC(=O)N1CCN(C(=O)COC(=O)c2ccncc2)CC1)c1ccncc1,1.3,1.2,1.23,-0.206,-25.1,-20.2
COc1ccc(C(=O)/C=C/c2ccc(OC)cc2OC)c(O)c1,.,.,.,-1.66,.,.
